From PubChem BioAssay
Compounds with a hit are over-represented: about 2.4% of the library has one in this group of screens.
APE1 inh: APE1 (human) endonuclease inhibition. P27695. recombinant APE1, TAMRA/BHQ-2 abasic DNA cleavage fluorescence. Potency, µM (top dose mostly 65.8 µM), most hits filed as inhibitors. 350,000 compounds, 0.35% hits. AID 2517; also: nearly all actives have a fitted effect of over 55% in size
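Kinetic fluorescence read (525 ex/598 em nm, three reads 60 s apart) of AP-site incision; signal = third minus first read. Enzyme 0.75 nM, dual-labelled THF duplex 50 nM, compound preincubation 15 min RT.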
GLS inh: inhibitors of human glutaminase (GLS); O94925; Potency, µM (titrated, usually from 45.5 µM), actives largely listed as inhibitors; 410,000 compounds, 0.21% hits; GLS enzymatic activity, qHTS titration
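Enzyme dispensed in phosphate buffer (45 mM, pH 8.2, 0.02% Tween-20), compounds pinned in, then 1 mM L-glutamine solution and the glutamate oxidase–HRP–Amplex Red mix added; fluorescence read immediately and again after 30 min at room temperature.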
Pol iota inh: blocks human DNA polymerase iota activity; AID 588590; Pol iota fluorescent replication assay, 10 min; Potency, µM (highest dose often 115 µM), actives largely listed as inhibitors; 390,000 compounds, 1% hits
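Pol iota at 10 nM preincubated 15 min with compounds at room temperature; reaction started with fluorescent substrate, 50 nM final. Fluorescence read kinetically at 0 and 10 min; buffer-only wells as negative control.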
Pol eta inh-1: DNA polymerase eta (human) inhibition | Q9Y253 | recombinant Pol eta, fluorescent DNA replication assay | Potency, µM (highest dose often 114 µM), usual class: inhibitors | 390,000 compounds, 1.2% hits | AID 588591
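Fluorescent replication assay: 50 nM final substrate added after a 15 min room-temperature compound preincubation with 10 nM enzyme. Signal taken at 0 min and again at 10 min.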
POLB inh: inhibitors of human DNA polymerase beta; Pol beta primer extension/strand displacement, fluorescence kinetic; AID 485314; P06746; 340,000 compounds, 1.3% hits; Potency, µM (highest dose often 114 µM), hits mostly inhibitors
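Kinetic readout of DNA synthesis with strand displacement by Pol beta. Compound and 10 nM enzyme sit 15 min at room temperature; 50 nM substrate starts the reaction, read immediately and at 10 min.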
Pol kappa inh-1: blocks human DNA polymerase kappa activity | Q9UBT6 | purified Pol kappa, fluorescent DNA synthesis assay, 10 min | Potency, µM (series often up to 107 µM), hits mostly inhibitors | 400,000 compounds, 0.53% hits | AID 588579
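Inhibition of 10 nM Pol kappa is measured by a fluorescent read-out at 0 and 10 min following addition of 50 nM substrate (final), with a 15-min room-temperature compound preincubation.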
Pol iota confirm: Confirm cherry-picked inhibitors of human polymerase iota; shares compounds with Pol kappa inh-1; Pol iota primer extension, TAMRA/BHQ fluorescence; 1,500 compounds, 77% hits; Potency, µM, most hits filed as inhibitors
GALK confirm: galactokinase (human) inhibition, confirmation. shares compounds with Pol eta inh-1. purified GALK, Kinase-Glo ATP depletion luminescence. Potency, µM (highest dose often 115 µM), actives largely listed as inhibitors. 150 compounds, 70% hits
GALK redox cs: counter-screen for GALK inhibitors: redox cycling H2O2 generation; Potency, µM (top dose mostly 115 µM), most hits filed as inhibitors; Phenol red-HRP H2O2 redox cycling, absorbance 600 nm; shares compounds with Pol eta inh-1; 150 compounds, 40% hits
HEK293 tox: HEK-293 cytotoxicity, GALK inhibitor secondary; AID 2547; HEK-293 viability, ATP luminescence (CellTiter-Glo), 24/48 h; Potency, µM (titrated, usually from 46.1 µM), actives largely listed as inhibitors; shares compounds with Pol eta inh-1; 170 compounds, 10% hits
Pol kappa inh-2: confirmation of human DNA polymerase kappa inhibitors; 920 compounds, 76% hits; Potency, µM, hits mostly inhibitors; shares compounds with Pol eta inh-1; AID 720501; purified Pol-kappa, fluorescent strand-displacement substrate
Pol eta inh-2: Pol eta (human) inhibition, cherry-pick confirmation. shares compounds with Pol eta inh-1. Pol eta primer extension, TAMRA/BHQ fluorescence, 10 min. Potency, µM, usual class: inhibitors. 2,600 compounds, 64% hits. AID 720502
Large screens that a line does not name were inactive (follow-up assays come after a bar, where shown). Calls follow the shape of the dose curve; as a rule, active = well fitted curve in the direction sought with a large enough effect; inconclusive = small, poorly fitted or top-dose-only effect, or another doubt; inactive = no such curve, though single readings can be large; an effect the other way counts as inactive or inconclusive.

O=C(O)c1cc(N/N=C/c2cccc3ccccc23)ccc1Cl	Pol eta inh-1 inconclusive
CCC(CC)C(=O)c1c[nH]c(C(=O)NCc2cccnc2)c1	none
CC(=O)Nc1sc2c(c1-c1nc3ccccc3s1)CN(C(C)C)CC2	APE1 inh 11.9µM, Pol iota inh 12.6µM, Pol eta inh-1 inconclusive, Pol kappa inh-1 50.1µM (no result: POLB inh) | Pol iota confirm 23.8 | Pol kappa inh-2 16.8
Nc1cccc2cc(S(=O)(=O)O)ccc12	Pol iota inh 4µM, Pol eta inh-1 4µM, Pol kappa inh-1 10µM (no result: APE1 inh, POLB inh) | Pol iota confirm 75 | Pol kappa inh-2 19 | Pol eta inh-2 27
COc1ccc(OC)c(NC(=O)CSc2nnc(C)n2Cc2ccccc2)c1	none
O=C(CSc1ncn(-c2ccccc2)n1)Nc1nc2c(s1)CCCC2	APE1 inh inconclusive, GLS inh inconclusive, Pol iota inh 25µM, Pol eta inh-1 50µM, POLB inh 32µM | Pol eta inh-2 inconclusive
N#CCCN(C(=O)CSc1ncccn1)c1ccc2c(c1)OCCO2	APE1 inh inconclusive (no result: POLB inh)
Fc1ccc(NC(=S)NCCc2ccccc2)c(F)c1F	POLB inh inconclusive
Cc1ccc(-c2n[nH]c(=S)nc2-c2ccc(C)cc2)cc1	Pol iota inh inconclusive
CC(C)CCNC(=O)c1ccc(Cn2c(=S)[nH]c3ccccc3c2=O)cc1	Pol iota inh inconclusive, Pol eta inh-1 inconclusive, POLB inh inconclusive | Pol iota confirm inconclusive
COc1ccccc1NC(=O)C1=C(C)Nc2ncnn2C1c1ccc[nH]1 (stereo unspecified)	GLS inh inconclusive, Pol iota inh 79.4µM, Pol eta inh-1 31.6µM, POLB inh 15.8µM (no result: APE1 inh) | Pol iota confirm 59.7 | Pol eta inh-2 60.1
COc1ccc(NC(=O)C2CCN(C(=O)c3ccco3)CC2)c(OC)c1	none
O=C(CSc1ccncc1)Nc1ccc(S(=O)(=O)Nc2nccs2)cc1	Pol iota inh 28.2µM, Pol eta inh-1 17.8µM, Pol kappa inh-1 inconclusive | Pol eta inh-2 47.8
O=C1C=C(N2CCOCC2)c2ccccc2C1=O	Pol iota inh 1.78µM, Pol eta inh-1 5.62µM | Pol iota confirm 16.8 | GALK confirm 8.41µM | GALK redox cs 4.73µM | HEK293 tox 14.1µM | Pol eta inh-2 7.57
On1c2c(c3c4nonc4ccc31)CCCC2	POLB inh inconclusive (no result: GLS inh, Pol iota inh, Pol eta inh-1, Pol kappa inh-1)
Cc1ccc(N2CSC3=C(C#N)C(c4cccs4)CC(=O)N3C2)cc1 (stereo unspecified)	Pol iota inh inconclusive, POLB inh inconclusive, Pol kappa inh-1 inconclusive
O=C(NCc1ccc(-c2nc3ccccc3s2)cc1)c1ccco1	none
CCOCCCNc1nc2cc(OC)c(OC)cc2c2nc(-c3ccccc3)nn12	none (no result: APE1 inh)
